# From PMC11062922 (Nature Chemical Biology, 2023)
# Like-named read-outs stand apart in the source and are kept apart here.
# Tests used:
# Parameters in all cases: species or system human, MV4-11 + K-562 + COLO205 + SK-N-BE2 + OVCAR-8
# CHEK1 = settings: read-out: apparent Kd, n = 1
# PIM1 = settings: read-out: apparent Kd, compound concentrations: 100 nM and 1000 nM (sheet 'Samples'), n = 1
# STK11 = settings: read-out: apparent Kd, n = 1
# FECH = settings: read-out: apparent Kd, n = 1
# MST1R = settings: read-out: apparent Kd, n = 1
# PRKCA = settings: read-out: apparent Kd, n = 1
# EIF2AK1 = settings: read-out: apparent Kd, n = 1
# FGFR1 = settings: read-out: apparent Kd, n = 1
# MAP3K4 = settings: read-out: apparent Kd, n = 1
# AXL = settings: read-out: apparent Kd, n = 1
# NUAK2 = settings: read-out: apparent Kd, compound concentrations: 100 nM and 1000 nM (sheet 'Samples'), n = 1
# PAK6 = settings: read-out: apparent Kd, n = 1
# PRKCQ = settings: read-out: apparent Kd, compound concentrations: 100 nM and 1000 nM (sheet 'Samples'), n = 1
# RAB5C = settings: read-out: apparent Kd; compound concentrations:100 nM and 1000 nM (sheet 'Samples'); n = 1
# SPR = settings: read-out: apparent Kd, compound concentrations: 100 nM and 1000 nM (sheet 'Samples'), n = 1
# MAP4K3 = settings: read-out: apparent Kd, n = 1
# TAOK3 = settings: read-out: apparent Kd, compound concentrations: 100 nM and 1000 nM (sheet 'Samples'), n = 1
# MAP3K1 = settings: read-out: apparent Kd, n = 1
# AIFM1 = settings: read-out: apparent Kd, n = 1
# MAPK1 = settings: read-out: apparent Kd, n = 1
# [1] = compound concentrations:100 nM and 1000 nM (sheet 'Samples')
smiles,measurement,setting,value
COc1ccc(Nc2nccc(N3CCC(NC(=O)Nc4ccc5c(c4)OCO5)C3)n2)cc1 (stereo not drawn) [GSK1379745A],potency estimated from few doses,"CHEK1; compound concentrations: 100 nM and 1000 nM (sheet 'Samples'), CATDS: 3.4900444296342099E-2",2.07 µM
same,potency estimated from few doses,PIM1; CATDS: 4.3475641275587597E-2,1.26 µM
NC(=O)c1cccc(Nc2nccc(Nc3cccc4[nH]ncc34)n2)c1 [GW782612X],potency estimated from few doses,"STK11; compound concentrations: 100 nM and 1000 nM (sheet 'Samples'), CATDS: 6.0653418391634698E-2",0.342 µM
COc1cc(Nc2ccnc3cc(-c4ccncc4)ccc23)cc(OC)c1OC.Cl [GW494610A],potency estimated from few doses,"FECH; compound concentrations: 100 nM and 1000 nM (sheet 'Samples'), CATDS: 2.4367792327904599E-2",1.07 µM
same,potency estimated from few doses,"MST1R; compound concentrations: 100 nM and 1000 nM (sheet 'Samples'), CATDS: 2.33652063903033E-2",1.28 µM
O=C1N=C(NCCc2cccc(Cl)c2)S/C1=C\c1ccc2ncccc2c1 [RO4509201-000],potency estimated from few doses,"FECH; compound concentrations: 100 nM and 1000 nM (sheet 'Samples'), CATDS: 5.2952837559238602E-2",2.08 µM
CS(=O)(=O)CCNCc1ccc(-c2ccc3ncnc(Nc4ccc(OCc5cccc(F)c5)c(C(F)(F)F)c4)c3c2)o1 [GW576484X],potency estimated from few doses,"MST1R; compound concentrations: 100 nM and 1000 nM (sheet 'Samples'), CATDS: 4.8936571303095901E-2",2.07 µM
Cc1cccc(Nc2nc(NCCN)ncc2C(N)=O)c1 [GSK1292139B],potency estimated from few doses,"PRKCA; compound concentrations: 100 nM and 1000 nM (sheet 'Samples'), CATDS: 7.8456539991917998E-2",1.1 µM
CCN(CC)CCOc1ccc(Nc2ncc3cc(-c4c(Cl)cccc4Cl)c(=O)n(C)c3n2)cc1 [SB-601273],potency estimated from few doses,EIF2AK1; [1],0.802 µM
same,potency estimated from few doses,FGFR1; [1],0.388 µM
same,potency estimated from few doses,MAP3K4; [1],0.64 µM
O=C1N=C(NCc2cccs2)SC1Cc1ccc2ncccc2c1 (stereo not drawn) [RO4629078-000],potency estimated from few doses,"AXL; compound concentrations: 100 nM and 1000 nM (sheet 'Samples'), CATDS: 8.9637378169906395E-3",0.899 µM
same,potency estimated from few doses,"CHEK1; compound concentrations: 100 nM and 1000 nM (sheet 'Samples'), CATDS: 9.1517924527920996E-3",0.847 µM
same,potency estimated from few doses,"FGFR1; compound concentrations: 100 nM and 1000 nM (sheet 'Samples'), CATDS: 7.8188916788292304E-3",1.4 µM
same,potency estimated from few doses,NUAK2; CATDS: 9.28769092053984E-3,0.813 µM
same,potency estimated from few doses,"PAK6; compound concentrations: 100 nM and 1000 nM (sheet 'Samples'), CATDS: 5.6767334452466102E-2",0.0434 µM
same,potency estimated from few doses,PRKCQ; CATDS: 4.8799216922885302E-2,0.0521 µM
CCn1cc(-c2ccnc3[nH]c(-c4cccc(CN(C)C)c4)cc23)c(-c2ccc(NC(=O)N(C)C)cc2)n1 [GSK1070916],potency estimated from few doses,AXL; [1],0.891 µM
same,potency estimated from few doses,RAB5C,1.43 µM
Cc1ccc(O)cc1Nc1ccnc2cc(-c3ccccn3)ccc12.Cl [GW440139A],potency estimated from few doses,SPR; CATDS: 2.8512814896169001E-2,0.683 µM
CC(C)c1nc(-c2cccc(NS(=O)(=O)c3ccccc3)c2)c(-c2ccnc(Nc3ccc4c(c3)CN(C)CC4)n2)s1 [GSK1649598A],potency estimated from few doses,"EIF2AK1; compound concentrations: 100 nM and 1000 nM (sheet 'Samples'), CATDS: 1.2049138134939999E-2",2.29 µM
same,potency estimated from few doses,"MAP4K3; compound concentrations: 100 nM and 1000 nM (sheet 'Samples'), CATDS: 1.29423166532144E-2",1.57 µM
same,potency estimated from few doses,TAOK3; CATDS: 1.6812822211495999E-2,0.6 µM
CN1C(=O)c2ccccc2N(C)c2nc(Nc3cnn(C4CCNCC4)c3)ncc21 [XMD-17-51],potency estimated from few doses,NUAK2; CATDS: 1.40993766530741E-2,1.63 µM
same,potency estimated from few doses,TAOK3; CATDS: 4.0612086764621601E-2,0.0783 µM
Cn1cc(C2=C(c3cn(CCCO)c4ccccc34)C(=O)NC2=O)c2ccccc21 [RO0317377-000],potency estimated from few doses,"PRKCA; compound concentrations: 100 nM and 1000 nM (sheet 'Samples'), CATDS: 0.117489729482602",1.24 µM
same,potency estimated from few doses,PRKCQ; CATDS: 9.7872401763747702E-2,2.02 µM
COc1cccc(-n2cnc3c(N/N=C/c4ccncc4)ncnc32)c1 [GW813360X],potency estimated from few doses,"MAP3K1; compound concentrations: 100 nM and 1000 nM (sheet 'Samples'), CATDS: 0.17625774536474501",1.04 µM
Cn1cc(-c2ccc3c(c2)CCN3C(=O)Cc2cccc(Cl)c2)c2c(N)ncnc21 [GSK2606590A],potency estimated from few doses,"EIF2AK1; compound concentrations: 100 nM and 1000 nM (sheet 'Samples'), CATDS: 0.41818384912394302",0.679 µM
CNC(=O)c1ccccc1Nc1nc(Nc2cccc(CS(C)(=O)=O)c2)ncc1C.O=CO [GSK1520489A],potency estimated from few doses,"AXL; compound concentrations: 100 nM and 1000 nM (sheet 'Samples'), CATDS: 1.37984345324301E-2",0.374 µM
same,potency estimated from few doses,"FGFR1; compound concentrations: 100 nM and 1000 nM (sheet 'Samples'), CATDS: 1.6795329465602301E-2",0.213 µM
same,potency estimated from few doses,NUAK2; CATDS: 9.7596009365087198E-3,1.5 µM
same,potency estimated from few doses,SPR; CATDS: 1.1311991214782401E-2,0.749 µM
CN1CCc2ccc(Nc3nccc(-c4c(-c5cccc(NC(=O)c6c(F)cccc6F)c5)nc5ccccn45)n3)cc2C1.Cl [GSK1010829B],potency estimated from few doses,TAOK3; CATDS: 3.3504953987682898E-2,1.49 µM
CN1CCN(Cc2ccc(NC(=O)Nc3ccc(N(C)c4ccnc(Nc5ccc(CS(C)(=O)=O)cc5)n4)cc3)cc2)CC1.Cl [GW827654A],potency estimated from few doses,"MAP3K4; compound concentrations: 100 nM and 1000 nM (sheet 'Samples'), CATDS: 3.4818891633212903E-2",1.77 µM
N#Cc1cnc2cc(-c3cnc(CNCCN4CCOCC4)s3)ccc2c1Nc1ccc(Oc2ccccc2)cc1 [GW664114X],potency estimated from few doses,"MAP3K4; compound concentrations: 100 nM and 1000 nM (sheet 'Samples'), CATDS: 5.1499823560292202E-2",0.914 µM
Nc1ncc(-c2cn[nH]c2)c2scc(-c3ccc4c(c3)CCN4C(=O)Cc3ccccc3)c12 [GSK2593067A],potency estimated from few doses,"MAP4K3; compound concentrations: 100 nM and 1000 nM (sheet 'Samples'), CATDS: 5.6013670337788E-2",2.21 µM
O=S(=O)(CCOCc1ccc(-c2ccc3ncnc(Nc4ccc(OCc5cccc(F)c5)c(Cl)c4)c3c2)o1)c1ccccc1 [GW615311X],potency estimated from few doses,PIM1; CATDS: 3.06146278904708E-2,1.12 µM
COc1cccc(-c2c[nH]c3c(N/N=C/c4ccncc4)ncnc23)c1 [GW814408X],potency estimated from few doses,STK11; [1],1.9 µM
N#Cc1cccc(Nc2nccc(-c3cnn4ncccc34)n2)c1 [GW778894X],potency estimated from few doses,PRKCA; [1],1.18 µM
Nc1nc(N)c2nc(-c3ccccc3)[nH]c2n1 [SKF-12778],potency estimated from few doses,STK11; [1],1.74 µM
CC(=O)c1c(-c2ccncc2)[nH]c(-c2ccncc2)c1C [GW493036X],potency estimated from few doses,RAB5C,1.6 µM
COc1cc2ncn(-c3cc(OCc4cccs4)c(C(N)=O)s3)c2cc1OC [GSK312948A],potency estimated from few doses,MAP3K1; [1],1.47 µM
same,potency estimated from few doses,RAB5C,1.45 µM
Cl.Cn1c(=O)c(Cc2ccc(F)cc2F)cc2cnc(NC3CCOCC3)nc21 [RO3308757-001],potency estimated from few doses,PAK6; [1],1.65 µM
Cn1cc(-c2cnc(N)c3c(-c4ccc5c(c4)CCN5C(=O)Cc4ccccc4)csc23)cn1 [GSK2593074A],potency estimated from few doses,MAP4K3; [1],1.57 µM
COc1cc(/C=N/Nc2ncnc3[nH]ncc23)ccc1O [GW578748X],potency estimated from few doses,CHEK1; [1],0.592 µM
COc1cc2ncn(-c3cc(OCCCc4ccccc4)c(C(N)=O)s3)c2cc1OC [GSK205189A],potency estimated from few doses,PAK6; [1],1.96 µM
COc1cc2ncn(-c3cc(OCc4ccncc4)c(C(N)=O)s3)c2cc1OC [GSK336313A],potency estimated from few doses,FECH; [1],2.25 µM
COc1cc2ncn(-c3cc(OCc4sccc4Cl)c(C(N)=O)s3)c2cc1OC [GSK448459A],potency estimated from few doses,MAP3K1; [1],0.511 µM
NC(=O)c1cccnc1COc1cc(-c2ccc(N3CCOCC3)nc2)cc2ncccc12 [BI01125081],potency estimated from few doses,MST1R; [1],1.12 µM
CCCCCNC(=O)[C@@H]1CCCN2C(=O)CC[C@H](NC(=O)[C@H](Cc3ccc(OP(=O)(O)O)cc3)NC(C)=O)C(=O)N12 [RO0324694-000],potency estimated from few doses,AIFM1; [1],1.67 µM
Cc1ccc(C(=O)NC2CC2)cc1-c1ccc2[nH]ncc2c1 [GW820759X],potency estimated from few doses,"AIFM1; compound concentrations: 100 nM and 1000 nM (sheet 'Samples'), CATDS: 0.35268476986263803",1.04 µM
COc1cc2ncn(-c3cc(O[C@H](C)c4ccccc4Cl)c(C(N)=O)s3)c2cc1OC [GSK237701A],potency estimated from few doses,MAP3K1; [1],0.398 µM
Cc1[nH]nc2c1N=C(c1ccccc1Cl)c1cc([N+](=O)[O-])ccc1N2 [RO0274406-000],potency estimated from few doses,"MAPK1; compound concentrations: 100 nM and 1000 nM (sheet 'Samples'), CATDS: 7.1630348262951699E-2",1.23 µM
Cl.Oc1ccc2ncnc(Nc3ccc(OCc4ccccc4)cc3)c2c1 [GI262866A],potency estimated from few doses,MAPK1; [1],0.617 µM
COc1cc(N2CCN(C(C)C)CC2)ccc1Nc1nc(Nc2cccc(F)c2C(=O)O)c2cc[nH]c2n1 [GSK1819799A],potency estimated from few doses,PIM1; CATDS: 4.9008652633002601E-2,1.33 µM
same,potency estimated from few doses,SPR; CATDS: 4.2652137830011101E-2,2 µM
COc1ccc(C2=C(c3cn(C)c4ccccc34)C(=O)NC2=O)cc1OC [RO3206363-000],potency estimated from few doses,PRKCQ; CATDS: 0.114661548989235,0.0828 µM
Cl.Fc1cccc(COc2ccc(Nc3ncnc4cc(-c5ccc[nH]5)sc34)cc2Cl)c1 [GW693881A],potency estimated from few doses,"AIFM1; compound concentrations: 100 nM and 1000 nM (sheet 'Samples'), CATDS: 0.160865216132973",1.35 µM
CC(=O)Nc1ccc2c(C3=C(c4cn(C)c5ccccc45)C(=O)NC3=O)cn(C)c2c1 [RO0317596-000],potency estimated from few doses,"MAPK1; compound concentrations: 100 nM and 1000 nM (sheet 'Samples'), CATDS: 0.12847476759448101",1.1 µM
COc1cc(F)c(F)c(F)c1C(=O)c1cnc(NC2CCN(S(C)(=O)=O)CC2)nc1N [RO4600703-000],potency estimated from few doses,AIFM1; [1],0.939 µM
same,potency estimated from few doses,MAPK1; [1],1.58 µM
